# Experimental data as given in the supplement of paper PMC12645437, “Orthogonal IMiD-Degron Pairs Induce Selective Protein Degradation in Cells” (ACS Chemical Biology, 2025).
# Over roughly 8,300 sequences, “log2 fold change of degron read counts, EGFP-low vs EGFP+ sorted cells (limma voom), compound-induced degradation” has its median near -1.1; the highest 2% begin near 3.2. This excerpt belongs to a sample that is enriched for the highest values.
# T1: CRBN, Q96SW2
# T1 chain: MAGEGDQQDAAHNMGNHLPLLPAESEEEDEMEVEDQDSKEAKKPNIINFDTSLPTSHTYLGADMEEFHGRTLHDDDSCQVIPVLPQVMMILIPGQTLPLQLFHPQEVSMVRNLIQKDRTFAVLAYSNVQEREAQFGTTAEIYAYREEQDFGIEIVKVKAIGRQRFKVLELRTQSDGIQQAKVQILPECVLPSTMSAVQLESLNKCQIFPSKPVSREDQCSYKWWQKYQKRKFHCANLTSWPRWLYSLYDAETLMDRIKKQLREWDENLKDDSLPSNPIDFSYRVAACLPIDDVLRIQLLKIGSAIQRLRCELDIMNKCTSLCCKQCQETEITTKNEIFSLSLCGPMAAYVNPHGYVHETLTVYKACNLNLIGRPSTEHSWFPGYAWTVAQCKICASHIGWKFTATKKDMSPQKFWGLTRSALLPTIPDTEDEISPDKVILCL
# Biological target: T1, CRBN, Q96SW2
# Experiment: log2 fold change of degron read counts, EGFP-low vs EGFP+ sorted cells (limma voom), compound-induced degradation; higher = more compound-induced degradation of the degron-EGFP fusion; degrons are variants of IKZF1/3 zinc finger 2; compound dose not given here
# Conditions: Jurkat, 18 h
# [1] = compound: compound 19 (5-tert-butyl-thalidomide)
# [2] = compound: compound 22 (5-morpholino-thalidomide)
# [3] = compound: compound 33 (diphenyl IMiD analogue)
# 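Note: pooled lentiviral library of zinc finger degron-EGFP fusions in mCherry-positive Jurkat cells, FACS-sorted after compound exposure, with degron abundance counted by next-generation sequencing.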
Sequence,log2 fold change of degron read counts [1],log2 fold change of degron read counts [2],log2 fold change of degron read counts [3],log2 fold change of degron read counts (compound: thalidomide)
"FVCNQCGHVFTQKGNLLRHIKL [46F_47V_49N_50Q_52G_53H_54V_55F_67L_, Q9UKT9]",-2.66,-3.07,-2.27,-2.93
"FMCEICGRFFTQKGNLLRHIKL [46F_47M_49E_50I_52G_53R_54F_55F_67L_, Q9UKT9]",-2.5,-2.11,-1,-1.98
"FSCDVCGAMFTQKGNLLRHIKL [46F_47S_49D_50V_52G_53A_54M_55F_67L_, Q9UKT9]",0.106,-0.592,-0.74,-1.71
"FYCDICGAAFTQKGNLLRHIKL [46F_47Y_49D_50I_52G_53A_54A_55F_67L_, Q9UKT9]",3.37,3.23,2.4,-0.554
"FACDICGAAFTQKGNLLRHIKL [46F_47A_49D_50I_52G_53A_54A_55F_67L_, Q9UKT9]",3.42,2.04,-0.474,-0.517
"FVCDICGAAFTQKGNLLRHIKL [46F_47V_49D_50I_52G_53A_54A_55F_67L_, Q9UKT9]",0.447,2.48,1.33,1.87
"FRCDICGAAFTQKGNLLRHIKL [46F_47R_49D_50I_52G_53A_54A_55F_67L_, Q9UKT9]",1.51,1.47,2.34,1.21
"FMCDICGAAFTQKGNLLRHIKL [46F_47M_49D_50I_52G_53A_54A_55F_67L_, Q9UKT9]",0.96,1.45,2.6,0.343
"FCCDICGAAFTQKGNLLRHIKL [46F_47C_49D_50I_52G_53A_54A_55F_67L_, Q9UKT9]",2.88,2.17,0.975,0.534
"FWCDICGAAFTQKGNLLRHIKL [46F_47W_49D_50I_52G_53A_54A_55F_67L_, Q9UKT9]",3.12,3.67,1.49,-0.516
"FQCDICGAAFTQKGNLLRHIKL [46F_47Q_49D_50I_52G_53A_54A_55F_67L_, Q9UKT9]",1.74,2.51,0.983,3.01
"FICDICGAAFTQKGNLLRHIKL [46F_47I_49D_50I_52G_53A_54A_55F_67L_, Q9UKT9]",-0.22,2.29,1.39,1.5
"FSCDVCGAIFTQKGNLLRHIKL [46F_47S_49D_50V_52G_53A_54I_55F_67L_, Q9UKT9]",-0.277,-1.23,-0.103,-1.43
"FCCEICGREFTQKGNLLRHIKL [46F_47C_49E_50I_52G_53R_54E_55F_67L_, Q9UKT9]",-2.44,-2.4,-1.78,-1.56
"FNCPICGRDFTQKGNLLRHIKL [46F_47N_49P_50I_52G_53R_54D_55F_67L_, Q9UKT9]",-1.89,-1.85,-1.07,-1.09
"FSCSVCGHQFTQKGNLLRHIKL [46F_47S_49S_50V_52G_53H_54Q_55F_67L_, Q9UKT9]",-2.44,-3.11,-2.86,-2.7

Sequence,log2 fold change of degron read counts [1],log2 fold change of degron read counts [2],log2 fold change of degron read counts [3],log2 fold change of degron read counts (compound: thalidomide)
"LCCEICGFECTQKGNLLRHIKL [46L_47C_49E_50I_52G_53F_54E_55C_67L_, Q9UKT9]",-0.329,-0.269,-0.566,0.603
"FHCNQCGAKFTQKGNLLRHIKL [46F_47H_49N_50Q_52G_53A_54K_55F_67L_, Q9UKT9]",-1.43,-1.66,-2.35,-1.73
"FLCDVCGAAFTQKGNLLRHIKL [46F_47L_49D_50V_52G_53A_54A_55F_67L_, Q9UKT9]",-0.47,-1.3,0.2,-0.799
"FFCEICGRCFTQKGNLLRHIKL [46F_47F_49E_50I_52G_53R_54C_55F_67L_, Q9UKT9]",0.787,0.568,0.232,-0.767
"LNCPICGFACTQKGNLLRHIKL [46L_47N_49P_50I_52G_53F_54A_55C_67L_, Q9UKT9]",2.3,1.32,1.06,1.78
"LYCPICGFACTQKGNLLRHIKL [46L_47Y_49P_50I_52G_53F_54A_55C_67L_, Q9UKT9]",2.98,3.33,2.6,1.77
"LECPICGFACTQKGNLLRHIKL [46L_47E_49P_50I_52G_53F_54A_55C_67L_, Q9UKT9]",1.75,-0.131,2.17,3.17
"LCCPICGFACTQKGNLLRHIKL [46L_47C_49P_50I_52G_53F_54A_55C_67L_, Q9UKT9]",2.49,2.68,2.8,2.77
"LKCPICGFACTQKGNLLRHIKL [46L_47K_49P_50I_52G_53F_54A_55C_67L_, Q9UKT9]",1.2,-0.283,-0.872,1.19
"LRCPICGFACTQKGNLLRHIKL [46L_47R_49P_50I_52G_53F_54A_55C_67L_, Q9UKT9]",2.16,2.14,2.39,2.57
"LTCPICGFACTQKGNLLRHIKL [46L_47T_49P_50I_52G_53F_54A_55C_67L_, Q9UKT9]",2.49,3.12,2.65,3.02
"LVCPICGFACTQKGNLLRHIKL [46L_47V_49P_50I_52G_53F_54A_55C_67L_, Q9UKT9]",1.96,3.25,2.26,3.56
"LACPICGFACTQKGNLLRHIKL [46L_47A_49P_50I_52G_53F_54A_55C_67L_, Q9UKT9]",3.6,2.95,2.05,2.43
"LDCPICGFACTQKGNLLRHIKL [46L_47D_49P_50I_52G_53F_54A_55C_67L_, Q9UKT9]",0.373,-0.371,0.648,1.61
"LSCPICGFACTQKGNLLRHIKL [46L_47S_49P_50I_52G_53F_54A_55C_67L_, Q9UKT9]",2.81,2.91,2.59,2.54
"LFCPICGFACTQKGNLLRHIKL [46L_47F_49P_50I_52G_53F_54A_55C_67L_, Q9UKT9]",3.05,3.52,2.44,1.94
